This is an account of results in PubChem BioAssay (Tox21).

Records with an inconclusive call do not appear. Unmarked numbers belong to inactive results. Activity calls are given as the source filed them. Calls follow the shape of the dose curve; as a rule, active = well fitted inhibition curve with a large enough effect in the repeat runs; inconclusive = weak or mixed curves; inactive = flat fitted curve, though single readings scatter.
% is scaled to controls: 0 for no effect and ±100 for the full control effect; potency is read from the fitted curve at half-maximal effect.

Sequence of Voltage-gated inwardly rectifying potassium channel KCNH2 (Homo sapiens) (Q12809 whole entry, looked up): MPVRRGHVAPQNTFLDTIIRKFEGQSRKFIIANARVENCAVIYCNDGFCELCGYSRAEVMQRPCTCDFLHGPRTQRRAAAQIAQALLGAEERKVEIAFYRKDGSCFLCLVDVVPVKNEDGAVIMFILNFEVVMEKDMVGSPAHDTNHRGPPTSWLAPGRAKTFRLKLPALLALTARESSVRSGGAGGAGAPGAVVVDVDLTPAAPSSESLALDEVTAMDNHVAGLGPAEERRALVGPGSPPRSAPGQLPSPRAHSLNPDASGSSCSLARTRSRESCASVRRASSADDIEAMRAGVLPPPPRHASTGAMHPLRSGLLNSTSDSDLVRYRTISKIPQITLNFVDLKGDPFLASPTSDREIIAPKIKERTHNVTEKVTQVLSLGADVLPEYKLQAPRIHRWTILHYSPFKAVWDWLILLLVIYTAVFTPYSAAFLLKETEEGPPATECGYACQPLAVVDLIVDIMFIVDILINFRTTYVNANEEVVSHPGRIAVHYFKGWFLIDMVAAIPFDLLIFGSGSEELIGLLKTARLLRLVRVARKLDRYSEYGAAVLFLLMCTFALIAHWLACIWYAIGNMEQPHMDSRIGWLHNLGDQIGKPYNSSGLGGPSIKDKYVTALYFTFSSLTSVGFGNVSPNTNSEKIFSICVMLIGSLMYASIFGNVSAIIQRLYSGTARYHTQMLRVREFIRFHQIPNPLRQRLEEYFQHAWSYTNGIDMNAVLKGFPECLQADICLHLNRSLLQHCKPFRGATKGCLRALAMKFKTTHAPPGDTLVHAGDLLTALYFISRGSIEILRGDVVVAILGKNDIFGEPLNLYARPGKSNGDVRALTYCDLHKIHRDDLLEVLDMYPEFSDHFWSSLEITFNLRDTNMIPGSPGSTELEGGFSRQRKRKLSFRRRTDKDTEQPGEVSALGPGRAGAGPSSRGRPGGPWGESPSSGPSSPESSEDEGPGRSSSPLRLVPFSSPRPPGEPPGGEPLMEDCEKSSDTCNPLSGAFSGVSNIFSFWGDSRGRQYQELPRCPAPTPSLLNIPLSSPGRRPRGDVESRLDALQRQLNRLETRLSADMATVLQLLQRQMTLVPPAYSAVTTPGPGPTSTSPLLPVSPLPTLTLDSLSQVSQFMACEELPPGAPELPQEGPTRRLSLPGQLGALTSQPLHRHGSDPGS

This assay has as its target Voltage-gated inwardly rectifying potassium channel KCNH2 (Homo sapiens) (UniProt Q12809). Kind of assay: Human Ether-a-go-go-Related Gene (hERG) channel small molecule antagonists: fluorescence cell-based qHTS assay (AID 1671200). Also: nearly all actives have a fitted effect of over 50% in size. The conditions noted are these: hERG-U2OS cells, FluxOR thallium flux fluorescence; series mostly up to 76.8 µM; activity change, negative = inhibition: at the top concentration. In short, it runs like this:
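Fluorescence at 540 nm emission (480 nm excitation) was recorded kinetically for 2 min at 1-second intervals once the thallium-containing stimulus reached cells previously loaded with FluxOR II dye.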
For `Clc1ccc2cc3ccccc3cc2c1`, the “activity change, negative = inhibition” value was 3.66%.

Take `C[C@]12CCC(=O)C=C1CC[C@@H]1[C@@H]2[C@@H](O)C[C@@]2(C)[C@H]1CC[C@]2(O)C(=O)COC(=O)CCC(=O)O`: the “activity change, negative = inhibition” value was 3.32% [at 35.3 µM]. Take `CC(C)C(C)(C)C(C)(C)C(C)(C)S`: the “activity change, negative = inhibition” value is -0.446%. As for `O=C1C=CC(=O)N1c1ccc(Cc2ccc(N3C(=O)C=CC3=O)cc2)cc1`, the Potency was 34.7 µM (active). Still for that read-out and setting: next, `Cc1ccc(O)c(C(C)(C)C)c1`: “inactive”.

In the case of `CCN1/C(=C/C=C/c2sc3ccccc3[n+]2CC)Sc2ccccc21`, the activity change, negative = inhibition is -25.3% [at 15.8 µM]. Take `Cc1oc(-c2ccccc2)nc1CCC(=O)c1ccc(CC2SC(=O)NC2=O)cc1` (configuration not stated): the “activity change, negative = inhibition” value was -13.7% [at 35.3 µM].

With `NNc1nc(-c2ccc(N)cc2)cs1`, the “activity change, negative = inhibition” value is 1.24%. Take `O=C1CCCCCN1SSN1CCCCCC1=O`: the “activity change, negative = inhibition” value was -3.58%. For the molecule `CC(C)c1ccc2c(c1)CC[C@H]1[C@](C)(CN)CCC[C@]21C`, the Potency is 13.8 µM (active). For `S=c1[nH]c2ccccc2s1`, the “activity change, negative = inhibition” value was 18.8%.

As for `CC(C)CCCCCCCCCCCCCCC(=O)O`, the “activity change, negative = inhibition” value was -1.37%.

For the molecule `CCC(C)(C)C1CCCCC1OC(C)=O` (configuration not stated), the “activity change, negative = inhibition” value was 1.49%. Consider `CCOc1ccc2nc3cc(N)ccc3c(N)c2c1`, for which the “activity change, negative = inhibition” value was 1.13% [at 35.3 µM]. In the case of `CCCN(CCC)C(=O)C(CCC(=O)OCCCN1CCN(CCOC(=O)Cc2c(C)n(C(=O)c3ccc(Cl)cc3)c3ccc(OC)cc23)CC1)NC(=O)c1ccccc1` (configuration not stated), the Potency was 0.301 µM (active). With `CC[C@H]1O[C@]2(CC[C@@H]1C)C[C@@H]1C[C@@H](C/C=C(\C)C[C@@H](C)/C=C/C=C3\CO[C@@H]4[C@H](O)C(C)=C[C@@H](C(=O)O1)[C@]34O)O2`, the “activity change, negative = inhibition” value was 0.595%. For `Nc1c2ccccc2nc2ccccc12`, the Potency entry was “inactive”. As to `CCCCCCCCCCCCCC[P+](CCCC)(CCCC)CCCC` (tested in a mixture with another compound), the Potency is 0.124 µM (active).

On to `Cc1cc(=O)oc2cc(N(C)C)ccc12`, for which the “activity change, negative = inhibition” value was 5.37%.

Take `COc1ccc(C(=O)/C(Br)=C\C(=O)O)cc1`: the “activity change, negative = inhibition” value is -8.22%. `CC(C)(C)C(=O)OCOC(=O)C1N2C(=O)CC2S(=O)(=O)C1(C)C` (configuration not stated): the “activity change, negative = inhibition” value is 2.36% [at 35.3 µM].

`O=[N+]([O-])c1ccccc1Nc1ccccc1`: the Potency was 54.6 µM (active).

Consider `CN(C)c1ccc(SC#N)cc1`, for which the “activity change, negative = inhibition” value was -11%.

As to `COc1ccc(-c2ccc3cc(C(=O)O)ccc3c2)cc1C12CC3CC(CC(C3)C1)C2`, the “activity change, negative = inhibition” value is 2.45% [at 35.3 µM]. Consider `O=C(O)c1c(Cl)cccc1Cl`, for which the “activity change, negative = inhibition” value was -1.98%. For `O=C(OCC1CO1)C1CCCCC1C(=O)OCC1CO1` (configuration not stated), the “activity change, negative = inhibition” value was 2.94%.

Take `CCc1cc(Cc2cc(CC)c(N)c(CC)c2)cc(CC)c1N`: the “activity change, negative = inhibition” value was -18.3%.
